High-throughput results deposited in PubChem by National Center for Advancing Translational Sciences (NCATS).
Compounds with a hit are over-represented: about 3.1% of the library has one in this group of screens.
GoLoco inh red: blocks human Gai1 binding to RGS12 GoLoco peptide, red readout | P63096 | Gai1:RGS12 GoLoco peptide FP, rhodamine, 10 min | Potency, µM (titrated, usually from 61.6 µM), for the others: top-dose activity, negative = inhibition, actives largely listed as inhibitors | 230,000 compounds, 0.44% hits | AID 880; active = well fitted inhibition curve with a large enough effect, not every such curve was filed as active; inactive = no such curve, though single readings can be large or run the other way; also: nearly all actives have a fitted effect of over 30% in size
Target sequence (P63096 whole entry, looked up): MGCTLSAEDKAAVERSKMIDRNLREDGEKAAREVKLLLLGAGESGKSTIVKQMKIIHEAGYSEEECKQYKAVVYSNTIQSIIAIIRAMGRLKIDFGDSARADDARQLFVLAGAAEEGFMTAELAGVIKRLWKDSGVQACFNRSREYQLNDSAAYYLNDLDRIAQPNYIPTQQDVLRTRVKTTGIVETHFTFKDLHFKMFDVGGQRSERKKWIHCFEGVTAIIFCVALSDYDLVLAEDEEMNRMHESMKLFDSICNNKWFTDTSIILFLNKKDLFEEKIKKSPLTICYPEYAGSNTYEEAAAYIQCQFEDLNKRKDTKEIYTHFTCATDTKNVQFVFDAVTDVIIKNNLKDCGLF
TR SRC2 fluor cs: counter-screen for TRb-SRC2 inhibitors: fluorescence interference | 280,000 compounds, 0.29% hits | Potency, µM (doses to about 106 µM), without a hit: top-dose fluorescence change, negative = quenching | TRb/SRC2 Texas Red total fluorescence interference; active = well fitted curve in either direction with a large enough effect; inconclusive = small, poorly fitted or top-dose-only effect
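Human TRb ligand-binding domain at 0.6 uM with 20 nM Texas Red SRC2 peptide in Tris buffer containing 1 uM T3 and 5% DMSO, incubated with compound 5 h at ambient temperature. Total fluorescence (555/632 nm) calculated as parallel + 2 × perpendicular.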
Tau fluor counter: counter-screen for tau fibril formation inhibitors | tau K18 P301L Alexa594 fluorescence, heparin fibrillization | Potency, µM (series often up to 57.7 µM), without a hit: at the top dose activity change, negative = decrease | 280,000 compounds, 0.93% hits; also: nearly all actives have a fitted effect of over 55% in size
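Human K18 P301L tau (15 uM unlabeled plus 0.24 uM Alexa 594-labeled, final) in 100 mM sodium acetate pH 7 was mixed with compound and 20 uM heparin and incubated 6 hr at 37 C.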
TRb-SRC2 inh: disrupts binding of human TR beta to SRC2; Potency, µM (top dose mostly 106 µM), inactives show top-dose activity change, negative = inhibition, most hits filed as inhibitors; TRbeta-SRC2 peptide binding, fluorescence polarization; receptor liganded with 1 µM T3; 280,000 compounds, 0.065% hits; P10828;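 also: plate controls were bound peptide for no effect and peptide without receptor for full effect; nearly all actives have a fitted effect of over 50% in size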
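Assay buffer: 20 mM Tris-HCl, 100 mM NaCl, 10% glycerol, 1 mM EDTA, 0.01% NP-40, 1 mM DTT, 1 uM T3, 5% DMSO; TRb LBD 0.6 uM, Texas Red SRC2 20 nM; FP after 5 hr.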
Tau ThT inhib: inhibitors of human tau fibril formation, thioflavin T binding; Potency, µM (highest dose often 57.4 µM), inactives show top-dose activity, negative = inhibition, actives largely listed as inhibitors; recombinant tau K18 P301L, heparin-induced fibrillization, ThT fluorescence; 270,000 compounds, 2.1% hits; P10636; also: nearly all actives have a fitted effect of over 55% in size
Target sequence (P10636 561-689 P618L limits assumed): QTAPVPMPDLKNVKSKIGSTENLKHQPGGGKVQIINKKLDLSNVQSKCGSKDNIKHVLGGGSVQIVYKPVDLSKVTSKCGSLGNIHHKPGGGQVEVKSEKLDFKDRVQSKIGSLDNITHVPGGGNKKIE
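ThT emission at 510 nm, taken 1 hr after adding 30 uM dye, quantifies aggregates formed when 20 uM heparin acts on human tau K18 P301L for 6 hr at 37 C.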
Tau FP inhib: blocks human tau fibril formation measured by polarization. P10636. K18 P301L tau heparin fibrillization, Alexa594 FP, 6 h. Potency, µM (top dose mostly 57.7 µM), without a hit: at the top dose activity, negative = inhibition, actives largely listed as inhibitors. 280,000 compounds, 0.39% hits. AID 1468; also: nearly all actives have a fitted effect of over 55% in size
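K18 P301L tau (15 uM unlabeled/0.24 uM Alexa 594-labeled, final) + compound + heparin 20 uM final; 100 mM NaOAc pH 7; 6 hr 37 C; ThT 30 uM final added, 1 hr RT; FP ex 555/em 632 nm.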
* hit, by the source's call; ? = inconclusive; nt = no result shown; [ ] = remark or other dose. Unless noted, calls follow the shape of the dose curve; as a rule, active = well fitted curve in the direction sought with a large enough effect; inconclusive = small, poorly fitted or top-dose-only effect, or another doubt; inactive = no such curve, though single readings can be large; an effect the other way counts as inactive or inconclusive. Unless noted, % is scaled to controls: 0 for no effect and ±100 for the full control effect; potency is read from the fitted curve at half-maximal effect.

SMILES | GoLoco inh red | TR SRC2 fluor cs | Tau fluor counter | TRb-SRC2 inh | Tau ThT inhib | Tau FP inhib
CC(/C=N/NC(=O)Cc1cccn1C)=C\c1ccco1 | 10% | 0% | -22% | 3% | 28µM* | ?
CCOc1ccc(-c2nnc(SCC(=O)Nc3ccc(C)cc3Cl)o2)cc1 | nt | 1% | -7% | 4% | -11% | 0%
CCOC(=O)c1c(C)[nH]c(C(=O)Cn2nnc(-c3ccccc3Cl)n2)c1C | 12% | -2% | -15% | -9% | -6% | -6%
O=C(/C=C\Nc1ccc2c(c1)OCO2)c1ccc2c(c1)OCO2 | 10% | -2% | -17% | 9% | ? | 8%
CN1c2cccc3cccc(c23)N(C)C1c1cccs1 | -23% | -2% | ? | -5% | ? | 2%
OC[C@@H]1[C@@H](c2ccc(F)cc2)C(c2ccccc2)=NN1c1ccccc1 | 0%[88.7 µM] | 0% | 16µM*[quencher] | -1% | ? | 13%[81.3 µM]
COC(=O)c1cccc(NC(=O)Nc2ccc(Cl)c(Cl)c2)c1 | 8% | -1% | ? | 4% | ? | 13µM*
O=C(NCc1cccs1)c1ccc2c(c1)sc1nc(-c3ccc(F)cc3)cn12 | nt | -4% | -15% | -10% | ? | -2%
O=S(=O)(c1ccc(Cl)cc1)c1nnn2c1nc(NC1CCCCC1)c1sccc12 | nt | -2% | -16% | 1% | 13% | ?
COc1cccc(Nc2sc(C(=O)c3ccc(Cl)cc3)c(N)c2C(=O)NCc2ccc(C)cc2)c1 | nt | 3% | ? | 9% | ? | 7%
CCOC(=O)c1cc(NC(=O)Nc2ccccc2Cl)c(C)nc1C | 21% | -3% | -22% | -8% | 8% | ?
N#CC1(C#N)C2=C(CCCC2)NC(c2ccccc2)C1(C#N)C#N (stereo not drawn) | 52% | 9% | ? | -1% | 25µM* | ?
CCN(CC)c1ccc(NC2=C(Cl)C(=O)c3ccccc3C2=O)cc1 | 7.9µM* | -30% | 2.2µM*[quencher] | 28µM* | 2.8µM* | 5µM*
CO[C@H]1C[C@@H]2C[C@H](O)C[C@@H](CC(=O)O[C@@H](/C=C\CC(C)C)C[C@@H]3CC[C@H](C)[C@@H](C1)O3)O2 | nt | ? | -15%[11.6 µM] | -16%[11.2 µM] | -10%[11.5 µM] | -8%[11.6 µM]
CCCOC(=S)N/C(=N\S(=O)(=O)c1ccccc1)c1ccccc1 | 2% | -7% | 3% | -4% | 3% | -2%
COc1ccc(Nc2sc(C(=O)c3ccc(Cl)cc3)c(N)c2C(=O)Nc2ccccc2OC)cc1 | -11% | -5% | ? | -7% | 22µM* | -2%
CCN(CC)c1ccc(NC(=S)Nc2ccc(F)cc2)cc1 | 16% | 0% | ? | ? | 13µM* | ?
CCOC(=O)c1nnc(-c2ccccc2)nc1Oc1ccccc1Cl | 9% | -2% | ? | -6% | 14µM* | 8%
COc1ccc2nc(Nc3ccccc3OC)sc2c1 | -7% | -6% | ? | -1% | 13µM* | 10%
Nc1c(C(=O)Nc2nccs2)sc2nc(-c3cccs3)cc(C(F)(F)F)c12 | 55% | 0% | 3% | 6% | 7% | -6%
CCOC(=O)N1CCN(Cc2nc3cc(NC(C)=O)ccc3n2C(C)C)CC1 | nt | 1% | -1% | -10% | -3% | 0%
O=C(CSc1nc(Nc2ccccc2)c2ccccc2n1)c1ccc(Cl)cc1 | nt | -3% | 3% | -2% | 7% | 3%
CC(=O)NC(C)C(c1cccs1)N1CCN(c2ccccc2)CC1 (stereo not drawn) | -19% | -1% | -5% | -2% | -7% | -3%
CC1CCCN(S(=O)(=O)c2ccc(NC(=O)Cn3nnc(-c4ccccc4F)n3)cc2)C1 (stereo not drawn) | 9% | 2% | ? | 4% | 8% | 20µM*
CCc1ccccc1N1CSC2=C(C#N)C(c3cc(OC)c(OC)cc3OC)CC(=O)N2C1 (stereo not drawn) | -36% | -6% | -26% | -3% | 28µM* | ?
SMILES | GoLoco inh red | TR SRC2 fluor cs | Tau fluor counter | TRb-SRC2 inh | Tau ThT inhib | Tau FP inhib
Cc1ccc(NC(=O)CN2C(=O)CCc3cc(S(=O)(=O)N4CCOCC4)ccc32)cc1F | nt | 0% | -16% | 11% | 2% | -14%
COc1ccccc1Nc1nc(NCc2ccco2)c2ccccc2n1 | 8% | -1% | 22µM*[quencher] | 1% | ? | ?
Cc1cc(C)c2c(c1)/C(=N\N=c1\sc3ccccc3n1C)C(=O)N2 | 16% | -2% | -7% | 2% | 4.5µM* | 6%
CCOc1cc(N(CC)CC)ccc1/C=C(/C#N)c1nc2ccccc2[nH]1 | 42% | -4% | 10µM*[quencher] | -8% | ? | 11%
O=C(/C=C\Nc1ccc2c(c1)OCO2)c1cccs1 | 7% | -1% | ? | 6% | 2µM* | -6%
Cc1cccc(Oc2cc(NC(=O)Cn3cnc([N+](=O)[O-])n3)cc([N+](=O)[O-])c2)c1 | 1% | -2% | ? | 13% | 0% | 4%
Nc1ccc(O)c(-c2nc3ccccc3s2)c1 | 152% | ? | ? | -3% | 10µM* | ?
C/C(=N\Nc1ccc([N+](=O)[O-])cc1)c1cc2ccccc2o1 | 5% | -3% | 8.9µM*[quencher] | 2% | 2.8µM* | -11%
Cc1cc(SCC(=O)Nc2ccc(O)cc2)n2nc(C)c(-c3ccccc3)c2n1 | 13% | -1% | ? | -1% | ? | 0%
Cc1ccccc1N=Nc1c(C)[nH]n(C(N)=S)c1=O | 1% | -5% | -18% | -8% | 14µM* | 8%
COc1ccc(C2=C(C)C(N3CCC(C(=O)NCc4ccc(C)o4)CC3)=NS2(=O)=O)cc1 | nt | 2% | -1% | -1% | -18% | -3%
COc1ccccc1-c1nc(-c2ccccc2)nc(N2CCN(C)CC2)c1C#N | -3% | -3% | -20% | -3% | -6% | -2%
Cc1cc(=O)n2[nH]cc(C(=O)O)c2n1 | 3% | -2% | 1% | -11% | 3% | 11%
O=C1C(=O)c2ccc(-c3ccccc3)cc2-c2ccccc21 | -7% | -2% | -18% | ? | 1.3µM* | ?
CC(C)Nc1nnc(SCC(=O)Nc2ccc3c(c2)C(=O)c2ccccc2C3=O)s1 | 5% | -9% | 13µM*[quencher] | 3% | 10µM* | 14%
CCCCCC(=O)Nc1nc(C)c(-c2csc(Nc3cc(Cl)ccc3C)n2)s1 | 11% | 4% | ? | 0% | ? | 7%
COc1ccc(C(=O)ON=C2C=C(C)C(=O)C(C)=C2)cc1 | -21% | -1% | -1% | 5% | 2% | 0%
CCOC(=O)c1c(CC(C)C)csc1NC(=O)COC(=O)c1cc(OC)c(OC)cc1[N+](=O)[O-] | 4% | ? | -18% | -1% | -1% | ?
